Results from PubChem BioAssay AID488969 (Vanderbilt High Throughput Screening Facility, 2010).
Over roughly 110,000 compounds, “z-score” has its median near -0.1; the highest 2% begin near 2. What follows is part of a selection rich in the highest values, with near analogues and random picks from the rest. Active and inactive are the calls of the source.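 Rule for the calls: active = z-score in the third read window above 3 or below -3; inactive = the rest.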

Each compound was assayed against Metabotropic glutamate receptor 8 (Rattus norvegicus) (UniProt P70579) (assay: rat mGluR8 modulators via GIRK flux, primary screen, cell-based, thallium flux, HTS (AID 488969)). Conditions: HEK293 rat mGluR8, GIRK (G protein-gated inwardly rectifying potassium channel) thallium flux, FluoZin2; at 10 µM; stronger effect = higher value; submaximal glutamate (EC20) added with thallium.
Sequence of Metabotropic glutamate receptor 8 (Rattus norvegicus) (P70579 whole entry, looked up): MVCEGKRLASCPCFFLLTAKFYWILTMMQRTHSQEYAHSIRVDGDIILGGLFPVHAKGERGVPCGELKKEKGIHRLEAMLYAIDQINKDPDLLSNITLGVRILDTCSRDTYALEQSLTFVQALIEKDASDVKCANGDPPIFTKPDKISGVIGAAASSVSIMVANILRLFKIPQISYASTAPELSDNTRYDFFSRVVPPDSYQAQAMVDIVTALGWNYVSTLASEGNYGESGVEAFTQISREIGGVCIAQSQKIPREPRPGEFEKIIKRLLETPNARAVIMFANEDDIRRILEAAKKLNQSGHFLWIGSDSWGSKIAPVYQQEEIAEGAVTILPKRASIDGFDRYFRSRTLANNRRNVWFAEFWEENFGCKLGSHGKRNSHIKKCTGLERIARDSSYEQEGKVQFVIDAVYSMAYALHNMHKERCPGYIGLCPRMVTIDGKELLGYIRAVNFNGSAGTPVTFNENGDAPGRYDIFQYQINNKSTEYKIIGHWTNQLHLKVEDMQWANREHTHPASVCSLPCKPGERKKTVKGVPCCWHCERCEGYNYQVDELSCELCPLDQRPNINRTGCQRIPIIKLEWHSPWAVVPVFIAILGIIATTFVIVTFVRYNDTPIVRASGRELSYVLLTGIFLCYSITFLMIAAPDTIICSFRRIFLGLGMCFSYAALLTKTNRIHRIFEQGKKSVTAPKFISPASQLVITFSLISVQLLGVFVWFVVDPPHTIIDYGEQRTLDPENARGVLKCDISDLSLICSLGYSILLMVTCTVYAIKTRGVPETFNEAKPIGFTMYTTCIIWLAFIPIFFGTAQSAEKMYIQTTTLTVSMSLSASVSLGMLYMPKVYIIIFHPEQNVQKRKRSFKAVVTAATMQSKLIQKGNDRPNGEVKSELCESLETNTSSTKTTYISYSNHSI
`CCCN1C2=NS(=O)(=O)CCN2c2ccccc21` gave a z-score of 0.249.
For `c1ccc(N(c2ccccc2)c2nc(-n3ccnc3)nc(-n3ccnc3)n2)cc1`, the z-score was -0.953.
`O=C(COC(=O)CCC1CCCC1)Nc1nc2c(F)c(F)c(F)cc2s1` was tested, and the z-score was 2.48.
In the case of `N#CCSc1nc2ccc(N3CCOCC3)cc2c(=O)n1CCc1ccccc1`, the z-score is reported as 4.95 (active).
Compound `COc1ccccc1NC(=O)c1cc(Cl)ccc1NC(=O)c1ccco1` has a z-score of 0.52.
`Cc1ccc2cccc(N=Cc3c(C)[nH]n(-c4ccccc4)c3=O)c2n1` gave a z-score of 0.282.
For `O=C(C1CCN(S(=O)(=O)c2cccnc2)CC1)N1CCCCC1`, the z-score was 0.487.
Compound `O=C(NC(=S)Nc1nc(-c2ccccc2)cs1)c1cccs1` has a z-score of 1.03.
`S=C(NCCc1ccccc1)N1CCN(Cc2ccccc2)CC1` showed a z-score of -0.499.
For `CC(C)CCn1c(Oc2ccc(Cl)cc2)nc2c1c(=O)n(C)c(=O)n2C`, the z-score was -0.037.
With `O=C1CCC2CCCCC2(O)O1` (centres undefined) the z-score was -0.0285.
In the case of `O=c1c2cc(Cl)ccc2[nH]c(=S)n1Cc1ccccn1`, the z-score is reported as 1.21.
For `COC(=O)Nc1ccc(S(=O)(=O)Nc2ccccc2F)cc1`, the z-score was 0.00713.
`CC(=O)c1ccc(N2CCN(C(=O)c3ccco3)CC2)c(F)c1` was tested, and the z-score was -0.0315.
In the case of `CCn1c(-c2cc(-c3cc(OC)ccc3OC)nc3ccccc23)n[nH]c1=S`, the z-score is reported as 0.132.
For `CCOc1ccccc1NC(=O)c1cccc(NC(=O)c2ccco2)c1`, the z-score was -0.729.
Work on `O=C(Cc1ccccc1)Nc1c(C(=O)N2CCCCCC2)cnn1-c1ccccc1` yielded a z-score of -0.477.
With `COc1cccc(NC(=O)C(Sc2nc3ccccc3c(=O)n2CC(C)C)c2ccccc2)c1` (centres undefined) the z-score was 2.63.
For `O=C(CCn1c(=O)c2ccccc2n(CC(=O)NC2CCCC2)c1=O)NCc1ccco1`, the z-score was -0.258.
For `O=S(=O)(Nc1ccccc1N1CCCCC1)c1ccc(Cl)s1`, the z-score was 3.45 (active).
Compound `COc1cc(/C=N/NC(=O)CC23CC4CC(CC(C4)C2)C3)cc(Br)c1OCC(=O)N(C)C` has a z-score of -0.225.
Compound `Cc1ccc(Cl)cc1NC(=O)CSC(N)=O` has a z-score of 0.476.
`CCCN(CCC)CCNC(=O)C(NS(=O)(=O)c1ccc2c(c1)CCC(=O)N2)c1ccccc1` (centres undefined) was tested, and the z-score was 10 (active).
With `O=C(COC(=O)CCCOc1ccc(Cl)cc1Cl)NCc1ccc(F)cc1` the z-score was -0.191.
`CN(C)/C=C1/N=C(c2ccccc2)OC1=O` showed a z-score of -0.23.
With `CCN(CC)c1ccc(NC(=O)c2nc3nc(C)cc(C(F)F)n3n2)cc1` the z-score was 3.02 (active).
In the case of `N#Cc1cc(C(=O)c2ccccc2OCC(=O)Nc2ccccc2Cl)cn(C2CCCCC2)c1=O`, the z-score is reported as -0.433.
Work on `CCCNC(=O)C1CNc2ccccc2O1` (centres undefined) yielded a z-score of -0.2.
With `Cc1ccc(NC(=O)CSc2nc3ccccc3c3nc(CCc4c(C)n[nH]c4C)nn23)cc1F` the z-score was -0.264.
`O=C1[C@@H]2[C@H](C(=O)N1Cc1ccco1)[C@H]1C=C[C@@H]2C1` showed a z-score of -0.0939.
For `S=C(Nc1ccc(Cl)cc1Cl)N1CCOCC1`, the z-score was -0.325.
In the case of `CCOC(=O)c1c(C)[nH]c2c1cc(O)c1ccccc12`, the z-score is reported as 4.58 (active).
In the case of `Cc1ccc(/C(O)=C2/C(=O)C(=O)N(CCN3CCOCC3)C2c2cccs2)cc1` (centres undefined), the z-score is reported as -0.157.
`c1ccc(Cn2c(Sc3nnnn3-c3ccccc3)nnc2-c2ccccc2)cc1` gave a z-score of 0.223.
`Cc1ccc(C)c2[nH]c(=O)c(CN(CCN3CCCC3)C(=O)Nc3ccc(F)cc3)cc12` was tested, and the z-score was 0.644.
In the case of `O=C(CCc1ccccc1)Nc1nnc(-c2cccs2)o1`, the z-score is reported as 0.129.
`Cc1ccc(-n2c(O)c(C=NCc3ccccn3)c3ccccc3c2=O)cc1` was tested, and the z-score was -0.774.
Compound `NC(=O)c1ccc(F)cc1` has a z-score of 0.635.
Work on `CCOC(=O)c1c(-c2ccccc2)csc1NC(=O)c1nn(CC)cc1Br` yielded a z-score of -0.101.
For `O=C(Nc1ccc2ccccc2c1)C(c1ccccc1)C1CCCC1` (centres undefined), the z-score was 0.0599.
`CCOC(=O)c1cc(NC(=O)c2cc(C)on2)cc(C(=O)OCC)c1` was tested, and the z-score was -0.369.
For `CCOC(=O)C1CCCN(C(=O)c2cc(-c3ccccc3)on2)C1` (centres undefined), the z-score was 3.22 (active).
`O=C(Nc1ccccc1)c1ccc(S(=O)(=O)NCc2ccco2)cc1` showed a z-score of -0.18.
For `Fc1cc(F)c2nc(Nc3nc4cc5c(cc4s3)OCO5)sc2c1`, the z-score was 1.9.
With `CCOC(=O)COc1cc(Br)c(/C=N/Nc2ccccc2)cc1OC` the z-score was -0.0959.
In the case of `Cc1ccc(S(=O)(=O)NCCSCc2ccccc2)cc1`, the z-score is reported as -0.24.
`FC(F)(F)c1ccccc1NC(=S)N1CCN(c2ncccn2)CC1` was tested, and the z-score was -0.0651.
`CCOc1[nH]n(-c2ccc(Cl)cc2)c(=O)c1C=Nc1ccc(Cl)cc1` was tested, and the z-score was 3.26 (active).
`C=CCOn1c(=O)c(-c2ccc(OC)c(OC)c2)[n+]([O-])c2ccccc21` showed a z-score of -0.224.
Work on `COc1cccc(OC)c1C(=O)NC(=S)N1CCN(c2ccc(C(F)(F)F)cc2[N+](=O)[O-])CC1` yielded a z-score of 0.046.
In the case of `CNC(=O)c1sc(-c2ccccc2)nc1C`, the z-score is reported as -0.396.
`COc1ccc(/C=C/C(=O)c2sc(-c3ccccc3)nc2C)cc1` showed a z-score of 0.276.
In the case of `Cc1ccsc1C(=O)Nc1nnc(-c2ccco2)o1`, the z-score is reported as 0.832.
Work on `COc1cc(C2C(Oc3ccccc3C)C(=O)N2Cc2ccc(F)cc2)cc(OC)c1OC` (centres undefined) yielded a z-score of -0.106.
For `CCCOC(=O)NC(CC)COC(=O)Nc1cccc(C)c1C` (centres undefined), the z-score was 3.15 (active).
Work on `C=C(C)C1CC=C(C)/C(=N/NC(=O)COc2ccccc2C)C1` (centres undefined) yielded a z-score of 1.
`CCCC(=O)Nc1ccc(NC(=O)C23CC4CC(CC(C4)C2)C3)cn1` was tested, and the z-score was 5.76 (active).
In the case of `Cc1occc1C(=O)N=Nc1c(O)[nH]c2ccc(Br)cc12`, the z-score is reported as -0.135.
For `COc1cc(C(=O)Nc2ccc(Oc3ncnc4sc(-c5ccccc5)cc34)cc2)cc(OC)c1OC`, the z-score was 0.344.
In the case of `COc1ccc(CO/N=C/c2c(C)[nH]c(=O)[nH]c2=O)cc1`, the z-score is reported as 3.36 (active).
With `N=c1c2c(-c3ccccc3)c(-c3ccccc3)n(Cc3ccccc3)c2ncn1CCO` the z-score was 0.392.
With `Cc1c(N(C)C)nc2ccccc2c1N` the z-score was 2.03.
`O=C(O)C1CCCCN1S(=O)(=O)c1ccc2ccccc2c1` (centres undefined) gave a z-score of -0.217.
`FC(F)(F)c1cnc(NNC(=S)Nc2ccccc2Cl)c(Cl)c1` was tested, and the z-score was 5.28 (active).
In the case of `O=C(NC1CCCC1)C(c1ccccc1)N(C(=O)c1ccno1)c1ccccc1` (centres undefined), the z-score is reported as 0.315.
In the case of `CC(=O)Nc1cc(C(F)(F)F)ccc1Oc1cccc(Br)c1`, the z-score is reported as -0.653.
`O=C(Nc1ccc(Cn2cccn2)cc1)c1ccc(COc2ccccc2Br)cc1` was tested, and the z-score was -0.0941.
`O=C1C2C(c3ccccc3)C=CC(c3ccccc3)C2C(=O)N1c1ccncc1` (centres undefined) showed a z-score of -0.325.
`O=C(CNc1ccc(C(F)(F)F)cc1[N+](=O)[O-])OCC(=O)c1ccccc1` was tested, and the z-score was -0.875.
With `CCN(CC)S(=O)(=O)c1cccc(-c2n[nH]c(=S)n2/N=C/c2ccc(C(=O)OC)cc2)c1` the z-score was 3.19 (active).
Work on `Cn1nc(C(=O)NCc2ccccn2)c2ccccc2c1=O` yielded a z-score of -0.406.
`CCOc1[nH]n(-c2ccccc2)c(=O)c1C=Nc1ccc(Cl)cc1` showed a z-score of 0.655.
In the case of `CCOc1ccccc1Nc1nnc(C)c(=O)[nH]1`, the z-score is reported as -0.155.
In the case of `CC1CCc2nn(CC(=O)NCCN3CCCCC3C)cc2C1` (centres undefined), the z-score is reported as 0.216.
`CCOC(=O)COc1ccc(S(=O)(=O)NCc2cccnc2)cc1` showed a z-score of 0.014.
With `CC(=O)Nc1ccc(NC(=O)CSc2ccc(C)cc2)cc1` the z-score was 0.00682.
With `CCOC(=O)CSC1=Nc2ccccc2C2=NC(CC(=O)NCc3ccccc3)C(=O)N12` (centres undefined) the z-score was 2.91.
Work on `CCOC(=O)C(NC(=O)c1ccccc1)(OCc1ccc(F)cc1)C(F)(F)F` (centres undefined) yielded a z-score of 0.14.
`CC1SC(c2ccc(Cl)cc2Cl)NC1=O` (centres undefined) gave a z-score of -0.0303.
`CCOC(=O)c1sc(NC(=S)NC(=O)c2ccco2)nc1C` was tested, and the z-score was 7.57 (active).
`CC(=O)Nc1ccc(SCC(=O)c2cc(C)n(-c3ccccc3)c2C)cc1` showed a z-score of 0.162.
Compound `COC(=O)CN(c1nc(C)cc(OC)n1)S(=O)(=O)c1ccccc1` has a z-score of -0.5.
With `COc1ccc(OC)c(CCNC(=O)Cn2sc3nc(C)cc(C)c3c2=O)c1` the z-score was 2.22.
With `COc1cc(CNc2nc3ccccc3n2C)cc(OC)c1OC` the z-score was -0.245.
For `C#CCn1c(S(=O)(=O)Cc2ccc(C)cc2)nc(-c2ccccc2)c1-c1ccccc1`, the z-score was -0.259.
With `COC(=O)Cc1[nH]nc2c1C(c1c[nH]c3ccccc13)C(C#N)=C(N)O2` (centres undefined) the z-score was -0.415.
For `Cc1ccc2nc3sc(C(=O)NCc4ccco4)c(N)c3cc2c1`, the z-score was -0.222.
In the case of `S=C1NC(c2ccccc2)=NCN1c1ccccc1`, the z-score is reported as 0.145.
With `C=CCN(CC=C)S(=O)(=O)c1ccc(NC(=S)NC(=O)c2ccco2)cc1` the z-score was 10.3 (active).
In the case of `CN(C(=S)Nc1ccc(Oc2ccccc2)cc1)C1CCCCC1`, the z-score is reported as 0.0776.
`CCCCN=Cc1sc2ccc(OCC)cc2c1O` was tested, and the z-score was -0.188.
With `CCOC(=O)c1c(C)oc2c1cc(O)c1ccccc12` the z-score was -0.493.
`Nc1nc(SCC(=O)NC2CCCC2)[nH]c(=O)c1-c1ccccc1` gave a z-score of -0.603.
Compound `CCN(CC(=O)Nc1cccc(OC)c1)c1ncnc2sc(C)c(C)c12` has a z-score of -0.125.
Work on `CC(NS(=O)(=O)c1ccccc1)C(=O)Nc1ccc(S(N)(=O)=O)cc1` (centres undefined) yielded a z-score of 0.246.
`CCCCOc1nc(N)nc(-c2ccccc2)n1` was tested, and the z-score was -0.634.
With `O=C(NCc1cccnc1)C1CCN(C(=O)c2ccc(Cl)cc2Cl)CC1` the z-score was -0.0203.
`CCOC(=O)N1CCN(C(=O)c2ccc3c(=O)n(CCC4=CCCCC4)c(=S)[nH]c3c2)CC1` gave a z-score of 0.221.
With `CCOc1ccc(-n2c(SCc3nc(-c4cccs4)no3)nnc2-c2ccncc2)cc1` the z-score was 7.31 (active).
In the case of `CN(CCO)c1ccc([N+](=O)[O-])cc1C(=O)O`, the z-score is reported as 0.404.
`CCC(=O)N/C(=N/c1nc(C)cc(C)n1)Nc1cccc(OC)c1` gave a z-score of 0.0375.
`COC(=O)Nc1cc(C)nc2ccccc12` gave a z-score of 0.301.
`CCCC(=O)NC(=S)Nc1ccc(N2CCOCC2)c(Cl)c1` gave a z-score of 0.242.
Work on `COc1cccc(-c2cc(C(=O)N3CCN(Cc4ccccc4)CC3)no2)c1` yielded a z-score of 0.395.
For `Cc1ccc(C)c(NC(=S)NC(NC(=O)/C=C/c2ccccc2)C(Cl)(Cl)Cl)c1` (centres undefined), the z-score was -0.264.
In the case of `CCOC(=O)c1c(-c2ccc(OC)cc2)csc1/N=C/N(C)C`, the z-score is reported as -0.193.
In the case of `CC1=NN(c2ccc(C)cc2)C(=O)/C1=C\c1ccc(Br)s1`, the z-score is reported as -0.327.
Compound `C=CCOc1ccc(CNn2c(C)n[nH]c2=S)cc1OC` has a z-score of 0.17.
`O=C(NCCCn1ccnc1)Nc1ccc(Cl)cc1Cl` showed a z-score of -0.326.
`COCC(C)n1c(SCC(=O)NNC(=O)c2ccccc2)nc2ccccc2c1=O` (centres undefined) gave a z-score of -0.346.
Work on `O=C(Cc1ccccc1)N/N=C/c1ccc([N+](=O)[O-])s1` yielded a z-score of 0.543.
With `Cc1nn2c(NCCCN(C)C)c3c(nc2c1-c1ccccc1)CCC3` the z-score was 3.36 (active).
`CCOC(=O)CSc1n[nH]c(NC(=O)c2cccc(C)c2)n1` was tested, and the z-score was 2.67.
For `Cc1ccc(NC(=S)Nc2ccc(Cl)c(Cl)c2)c(OC(F)F)c1`, the z-score was 5.16 (active).
`Cc1cccc(C(=O)NN2C(=O)C3C(c4ccccc4)C=CC(c4ccccc4)C3C2=O)c1` (centres undefined) gave a z-score of 0.291.
`Cc1ccc2c(c1)c(N=NC(N)=S)c(O)n2Cc1ccccc1` showed a z-score of 2.88.
`CCCOC(=O)c1ccc(NS(=O)(=O)c2cccs2)cc1` gave a z-score of 0.0163.
`O=C(CC(=O)c1ccccc1)Nc1ccc2c(c1)OCCO2` showed a z-score of -0.987.
`CC1CCCC(C)N1C(=O)CSc1nnc(COc2ccccc2)n1-c1ccccc1` (centres undefined) gave a z-score of -0.853.
